The results in this text go back to the antibiotic and cytotoxicity screens of Wong et al. (2023).

Screen size: about 39,000 compounds; about 3,300 (8.5%) were called active. The list comes from a sample in which actives are over-represented; it also holds similar structures and randomly drawn compounds.

This assay relates to HepG2. The assay is described as follows: cytotoxicity call (relative viability < 0.9). The settings on record: 10 µM.
Regarding `C[C@H](CO)N1C[C@H](C)[C@H](CN(C)S(=O)(=O)c2ccccc2)Oc2c(NC(=O)c3ccncc3)cccc2C1=O`, the cytotoxicity call is “inactive”.

Regarding `COc1ccc(S(=O)(=O)Nc2ccc3c(c2)C(=O)N([C@H](C)CO)C[C@H](C)[C@@H](CN(C)Cc2ccc(Oc4ccccc4)cc2)O3)cc1`, the cytotoxicity call is “active”.

Take `Cc1noc(C)c1S(=O)(=O)Nc1ccc2c(c1)C(=O)N([C@H](C)CO)C[C@@H](C)[C@@H](CN(C)Cc1ccc(-c3ccccc3)cc1)O2`: the cytotoxicity call was “inactive”.

Consider `Cc1ccc(S(=O)(=O)Nc2ccc3c(c2)C(=O)N([C@H](C)CO)C[C@@H](C)[C@H](CN(C)Cc2ccc(C(F)(F)F)cc2)OCCCC[C@@H](C)O3)cc1`, for which the cytotoxicity call was “active”.

In the case of `COc1cccc(-c2ccc3c(c2)O[C@@H](CN(C)C(=O)C2CCOCC2)[C@H](C)CN([C@@H](C)CO)S3(=O)=O)c1`, the cytotoxicity call was “inactive”.

Take `C[C@H]1CN([C@@H](C)CO)C(=O)CCCn2nncc2CO[C@@H]1CN(C)C(=O)C1CC1`: the cytotoxicity call was “inactive”.

`C[C@H](CO)N1C[C@H](C)[C@H](CN(C)Cc2ccc(C(F)(F)F)cc2)Oc2ccc(NC(=O)Nc3ccccc3)cc2CC1=O`: the cytotoxicity call is “inactive”.

Regarding `Cc1ccc(S[C@]2(C(=O)NC3CC3)CC(=O)N(C3CCCCC3)[C@@H]2c2ccc(CO)cc2I)cc1`, the cytotoxicity call was “inactive”.

For `COc1ccc(S(=O)(=O)N(C)C[C@@H]2OCCCC[C@H](C)Oc3ccc(NC(=O)C4CCCCC4)cc3C(=O)N([C@H](C)CO)C[C@H]2C)cc1`, the cytotoxicity call is “inactive”.

As for `C[C@@H]1CCCCO[C@H](CN(C)C(=O)Nc2ccc(F)cc2)[C@H](C)CN([C@H](C)CO)C(=O)c2cc(NS(=O)(=O)c3ccccc3)ccc2O1`, the cytotoxicity call was “inactive”.

`O=C(O)c1ccc(N[C@@H]2O[C@H](CO)[C@@H](O)[C@@H]2O)cc1`: the cytotoxicity call is “inactive”.

On to `C[C@@H]1CN([C@@H](C)CO)C(=O)c2cc(NC(=O)Cn3cnnn3)ccc2O[C@H]1CN(C)Cc1ccc(-c2ccccc2)cc1`, for which the cytotoxicity call was “inactive”.

`C[C@@H]1CCCCO[C@@H](CN(C)C(=O)Nc2ccc(C(F)(F)F)cc2)[C@H](C)CN([C@@H](C)CO)C(=O)c2cc(NS(=O)(=O)c3ccccc3)ccc2O1`: the cytotoxicity call is “inactive”.

Take `COc1ccc(-c2oc3cc(OC)c(OC)c(OC)c3c(=O)c2OC)cc1OC`: the cytotoxicity call is “active”.

With `C[C@@H]1CN([C@@H](C)CO)C(=O)c2cc(NC(=O)CCN3CCOCC3)ccc2O[C@H]1CN(C)Cc1ccc2c(c1)OCO2`, the cytotoxicity call was “inactive”.

`Cc1sc(N)nc1-c1ccccc1`: the cytotoxicity call is “inactive”.

`C[C@H]1CN([C@@H](C)CO)C(=O)c2cc(C#CCN(C)C)cnc2O[C@H]1CN(C)S(=O)(=O)c1cn(C)cn1`: the cytotoxicity call was “inactive”.

Consider `O=c1cc[nH]c(C(F)(F)F)n1`, for which the cytotoxicity call was “inactive”.

Regarding `C[C@@H]1CN([C@@H](C)CO)C(=O)c2cc(NC(=O)CCCCCC(=O)Nc3ccccc3N)ccc2O[C@@H]1CN(C)C(=O)Nc1ccc(C(F)(F)F)cc1`, the cytotoxicity call is “inactive”.

`C[C@H]1CN([C@@H](C)CO)C(=O)c2cccc(NC(=O)Nc3ccc(F)cc3)c2O[C@H]1CN(C)Cc1ccc(-c2ccccc2)cc1`: the cytotoxicity call was “inactive”.

`COc1ccc(CN(C)C[C@@H]2Oc3ccc(NC(=O)Nc4ccc(C(F)(F)F)cc4)cc3C(=O)N([C@@H](C)CO)C[C@@H]2C)cc1`: the cytotoxicity call was “active”.

For `CC(C)NC(=O)N(C)C[C@@H]1Oc2ccc(NC(=O)CCC(F)(F)F)cc2CC(=O)N([C@@H](C)CO)C[C@H]1C`, the cytotoxicity call is “inactive”.

As for `Cc1noc(C)c1NC(=O)Nc1ccc2c(c1)C(=O)N([C@@H](C)CO)C[C@H](C)[C@@H](CN(C)Cc1ccc(Cl)c(Cl)c1)OCCCC[C@@H](C)O2`, the cytotoxicity call was “active”.

`C[C@@H]1CN([C@@H](C)CO)C(=O)CCCn2cc(nn2)CO[C@H]1CN(C)S(=O)(=O)c1ccc(Oc2ccccc2)nc1`: the cytotoxicity call was “inactive”.

With `C[C@H](CO)N1C[C@H](C)[C@H](CN(C)Cc2ccc(C(=O)Nc3ccccc3N)cc2)Oc2c(NC(=O)NC3CCCCC3)cccc2C1=O`, the cytotoxicity call is “active”.

For `O=C(CCCCCNC(=O)OCc1ccc(CO[C@H]2C[C@@H](c3ccccc3)C=C(C(=O)N3CCN(Cc4ccccc4)CC3)O2)cc1)NO`, the cytotoxicity call was “inactive”.

For the compound `C[C@@H]1CCCCO[C@H](CN(C)CC2CCCCC2)[C@@H](C)CN([C@H](C)CO)C(=O)c2cc(NC(=O)NC3CCCCC3)ccc2O1`, the cytotoxicity call was “inactive”.

As for `C[C@@H]1CCCCO[C@H](CN(C)Cc2ccc(C(=O)O)cc2)[C@H](C)CN([C@H](C)CO)C(=O)c2cc(NC(=O)Nc3cccc4ccccc34)ccc2O1`, the cytotoxicity call is “inactive”.

As to `Cc1cncc2cccc(S(=O)(=O)N3CC[C@H](N(C/C=C/c4ccc(Br)cc4)C/C=C/c4ccc(Br)cc4)C3)c12`, the cytotoxicity call is “inactive”.

Take `CN(C)CCCNC(=O)C[C@H]1C=C[C@H](NS(=O)(=O)c2ccccc2)[C@H](CO)O1`: the cytotoxicity call was “inactive”.

Take `CCc1ccc(/C=C2\SC(=O)N(CCCCCCNC(=O)c3ccc(Nc4ccc([N+](=O)[O-])c5nonc45)cc3)C2=O)cc1`: the cytotoxicity call was “inactive”.

Regarding `C[C@H](CO)N1C[C@H](C)[C@@H](CN(C)C)OCCCC[C@H](C)Oc2ccc(NC(=O)Nc3cccc4ccccc34)cc2C1=O`, the cytotoxicity call was “inactive”.

Turning to `C[C@H]1CN([C@@H](C)CO)C(=O)Cc2cc(NS(=O)(=O)c3cccs3)ccc2O[C@H]1CN(C)S(=O)(=O)c1ccccc1`, the cytotoxicity call was “inactive”.

Turning to `Cc1ccc(-c2ccc3c(c2)O[C@@H](CN(C)C(=O)NC(C)C)[C@H](C)CN([C@@H](C)CO)S3(=O)=O)cc1`, the cytotoxicity call was “inactive”.

On to `C[C@@H]1CN([C@@H](C)CO)C(=O)c2cc(NS(=O)(=O)c3cn(C)cn3)ccc2O[C@@H](C)CCCCO[C@H]1CN(C)S(=O)(=O)c1cn(C)cn1`, for which the cytotoxicity call was “inactive”.

Regarding `COc1ccc(NC(=O)Nc2ccc3c(c2)C(=O)N([C@H](C)CO)C[C@H](C)[C@H](CN(C)S(=O)(=O)c2ccc(F)cc2)OCCCC[C@@H](C)O3)cc1`, the cytotoxicity call is “inactive”.

As for `Cc1ccc(S(=O)(=O)N(C)C[C@@H]2OCCCC[C@@H](C)Oc3ccc(NC(=O)c4ccccc4)cc3C(=O)N([C@@H](C)CO)C[C@H]2C)cc1`, the cytotoxicity call is “inactive”.

For the compound `Cc1ccc(S(=O)(=O)N(C)C[C@@H]2Oc3ccc(NC(=O)Nc4ccc(C(F)(F)F)cc4)cc3CC(=O)N([C@@H](C)CO)C[C@H]2C)cc1`, the cytotoxicity call is “active”.

On to `COc1ccc(/C=C/CN2CCC(C(=O)N[C@@H](c3ccc(F)cc3)c3ccc4ccccc4n3)CC2)cc1`, for which the cytotoxicity call is “active”.

Consider `NC(=O)N1C(=O)[C@H]2[C@H](C1=O)[C@H]1C=C(c3ccc(CO)cc3)[C@@H]2[C@@H](C2CC2)N1Cc1cc2c(cc1Br)OCO2`, for which the cytotoxicity call was “inactive”.

With `C[C@@H]1CN([C@H](C)CO)C(=O)c2cc(NC(=O)Nc3cccc4ccccc34)ccc2O[C@@H]1CN(C)S(=O)(=O)c1ccc(Cl)cc1`, the cytotoxicity call is “inactive”.

On to `C[C@@H]1CN([C@H](C)CO)C(=O)c2cc(NC(=O)NC3CCCCC3)ccc2O[C@@H](C)CCCCO[C@@H]1CN(C)C(=O)NC1CCCCC1`, for which the cytotoxicity call was “inactive”.

As for `COc1cccc(NC(=O)N[C@@H]2CC[C@H](CC(=O)N3CCOCC3)O[C@@H]2CO)c1`, the cytotoxicity call is “inactive”.

As for `C[C@H]1CCCN(C(=O)CCNS(=O)(=O)c2ccc3c(c2)c(=O)n(C)c(=O)n3C)C1`, the cytotoxicity call is “active”.

For `C[C@H]1CN([C@@H](C)CO)C(=O)Cc2cc(NS(=O)(=O)c3cccs3)ccc2O[C@@H]1CN(C)Cc1ccc(Oc2ccccc2)cc1`, the cytotoxicity call is “inactive”.

In the case of `COCC(=O)N(C)C[C@@H]1Oc2cc(C#Cc3ccccc3)ccc2S(=O)(=O)N([C@@H](C)CO)C[C@@H]1C`, the cytotoxicity call is “inactive”.

For `O=C(O)Cn1nc2ccccc2n1`, the cytotoxicity call is “inactive”.

Turning to `Cc1noc(C)c1S(=O)(=O)Nc1cccc2c1O[C@@H](CN(C)S(=O)(=O)c1ccc(Cl)cc1)[C@@H](C)CN([C@@H](C)CO)C2=O`, the cytotoxicity call is “inactive”.

Consider `CN1CCN(C(c2ccccc2)c2ccccc2)CC1`, for which the cytotoxicity call was “inactive”.

In the case of `CO[C@H]1C[C@@H](C[C@@H](C)[C@H]2CC(=O)[C@@H](C)/C=C(\C)[C@@H](O)[C@@H](OC)C(=O)[C@@H](C)C[C@@H](C)/C=C/C=C/C=C(\C)[C@H](OC)C[C@H]3CC[C@@H](C)[C@@](O)(O3)C(=O)C(=O)N3CCCC[C@@H]3C(=O)O2)CC[C@@H]1OC(=O)C(C)(CO)CO`, the cytotoxicity call is “inactive”.

In the case of `COc1ccc(S(=O)(=O)Nc2ccc3c(c2)C(=O)N([C@@H](C)CO)C[C@@H](C)[C@@H](CN(C)Cc2ccc(C(=O)O)cc2)OCCCC[C@@H](C)O3)cc1`, the cytotoxicity call was “inactive”.

Turning to `C[C@H](NC(=O)N(C)C[C@@H]1OCc2ccccc2-c2c(n(C)c3ccccc23)C(=O)N([C@@H](C)CO)C[C@H]1C)c1ccccc1`, the cytotoxicity call was “inactive”.

Consider `O=C1CC[C@H](C(=O)N2CCCCC2)N1`, for which the cytotoxicity call was “inactive”.

With `C[C@@H]1CN([C@H](C)CO)C(=O)c2cc(NC(=O)Nc3ccc(C(F)(F)F)cc3)ccc2O[C@@H](C)CCCCO[C@H]1CN(C)Cc1ccc(C(F)(F)F)cc1`, the cytotoxicity call was “active”.

As for `C[C@@H]1CN([C@@H](C)CO)C(=O)c2cc(NS(=O)(=O)c3ccc(Cl)cc3)ccc2O[C@@H](C)CCCCO[C@@H]1CN(C)S(=O)(=O)c1cccs1`, the cytotoxicity call was “inactive”.

Consider `Nn1c(-c2ccncc2)n[nH]c1=S`, for which the cytotoxicity call is “inactive”.

Take `C[C@H](CO)N1C[C@H](C)[C@H](CN(C)Cc2ccc3c(c2)OCO3)OCCCC[C@H](C)Oc2ccc(NC(=O)Nc3ccc(C(F)(F)F)cc3)cc2C1=O`: the cytotoxicity call was “active”.

Turning to `C[C@@H]1CN([C@H](C)CO)C(=O)c2cc(NC(=O)c3ccccc3)ccc2O[C@@H](C)CCCCO[C@@H]1CN(C)Cc1ccc2c(c1)OCO2`, the cytotoxicity call was “active”.

As to `Cc1noc(C)c1S(=O)(=O)Nc1ccc2c(c1)C(=O)N([C@H](C)CO)C[C@H](C)[C@@H](CN(C)Cc1ccc(C(=O)Nc3ccccc3N)cc1)OCCCC[C@@H](C)O2`, the cytotoxicity call is “active”.

Take `Cc1cccc(S(=O)(=O)N2C[C@@H](O)COC[C@H]3O[C@H](CC(=O)NCc4ccncn4)CC[C@@H]32)c1`: the cytotoxicity call was “inactive”.

Take `CC(C)NC(=O)Nc1ccc2c(c1)CC(=O)N([C@@H](C)CO)C[C@H](C)[C@@H](CN(C)Cc1ccc(Oc3ccccc3)cc1)O2`: the cytotoxicity call is “inactive”.

`C[C@@H]1CN([C@@H](C)CO)C(=O)Cc2cc(NS(=O)(=O)c3ccccc3)ccc2O[C@H]1CN(C)Cc1ccc(-c2ccccc2)cc1`: the cytotoxicity call is “inactive”.

With `COc1ccc(CN(C)C[C@H]2OCCCC[C@H](C)Oc3ccc(NC(=O)Nc4ccc(C(F)(F)F)cc4)cc3C(=O)N([C@@H](C)CO)C[C@@H]2C)cc1`, the cytotoxicity call is “active”.

As to `C[C@@H]1CN([C@@H](C)CO)C(=O)c2cc(NS(=O)(=O)c3cccs3)ccc2O[C@@H](C)CCCCO[C@@H]1CN(C)C(=O)Nc1cccc2ccccc12`, the cytotoxicity call was “inactive”.

For `Cc1ccc(S(=O)(=O)N(C)C[C@H]2Oc3cc(C#Cc4ccccc4)ccc3S(=O)(=O)N([C@@H](C)CO)C[C@H]2C)cc1`, the cytotoxicity call is “inactive”.

For `CN1CCN(C(=O)C[C@@H]2CC[C@H]3[C@H](COc4ccc(NC(=O)C5CCOCC5)cc4C(=O)N3C)O2)CC1`, the cytotoxicity call is “inactive”.

In the case of `C[C@@H]1CCCCO[C@@H](CN(C)Cc2ccncc2)[C@@H](C)CN([C@H](C)CO)C(=O)c2cc(NC(=O)C3CCCCC3)ccc2O1`, the cytotoxicity call was “inactive”.

Consider `C[C@@H]1CN([C@H](C)CO)C(=O)c2cc(C#Cc3ccccc3F)cnc2O[C@H]1CN(C)S(=O)(=O)c1ccccc1F`, for which the cytotoxicity call is “inactive”.

On to `C[C@@H]1CCCCO[C@H](CN(C)Cc2ccc3c(c2)OCO3)[C@H](C)CN([C@H](C)CO)C(=O)c2cc(NC(=O)Nc3cccc4ccccc34)ccc2O1`, for which the cytotoxicity call is “inactive”.

Consider `C[C@@H]1CN([C@@H](C)CO)C(=O)CCCn2cc(nn2)CO[C@H]1CN(C)S(=O)(=O)c1ccc2c(c1)OCCCO2`, for which the cytotoxicity call was “inactive”.

In the case of `Cc1csc(-c2nnc(Nc3ccc(Oc4ncccc4-c4ccnc(N)n4)cc3)c3ccccc23)c1`, the cytotoxicity call was “active”.

Consider `CC(C)NC(=O)Nc1ccc2c(c1)CC(=O)N([C@H](C)CO)C[C@H](C)[C@H](CN(C)S(=O)(=O)c1cccs1)O2`, for which the cytotoxicity call was “inactive”.

For the compound `COCCN1CCCn2c(nc(CNS(C)(=O)=O)cc2=O)C1`, the cytotoxicity call was “inactive”.

Consider `COc1ccc([Si](C)(C)[C@@H]2[C@@H](CC(=O)N3Cc4ccccc4C[C@H]3CO)O[C@]3(C(=O)N(Cc4cccc(N5CCC5=O)c4)c4ccccc43)[C@H]2C)cc1`, for which the cytotoxicity call is “inactive”.
